The supplement of paper PMC11732987, “Enantioselective OTUD7B fragment discovery through chemoproteomics screening and high-throughput optimisation” (Communications Chemistry, 2025)
Unmarked numbers belong to inactive results.

Assays:
Test in all cases: log2 ratio of Biotin-Ahx-Ub-VS probe labelling (fragment/DMSO); higher = less target engagement (more negative = stronger competition), active = hit call of the paper (q ≤ 0.05, log2 ratio ≤ -1)
Settings in all cases: compound concentration: 200 uM; treatment time: 3 h
[1] = target: T1, OTUD6B (UniProt Q8N6M0)
T1 sequence (whole entry): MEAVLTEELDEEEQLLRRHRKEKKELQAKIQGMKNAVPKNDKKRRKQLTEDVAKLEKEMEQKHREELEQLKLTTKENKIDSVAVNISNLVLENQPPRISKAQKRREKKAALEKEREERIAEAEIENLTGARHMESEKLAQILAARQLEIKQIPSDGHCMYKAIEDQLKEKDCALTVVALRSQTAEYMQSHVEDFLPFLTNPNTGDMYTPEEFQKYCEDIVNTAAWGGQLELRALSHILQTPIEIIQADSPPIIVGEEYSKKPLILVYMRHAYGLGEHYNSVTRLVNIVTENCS
Procedure, shortened: (§1)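 Global-median-normalised Spectronaut label-free quantities were compared by unpaired t-test, and values are average log2 ratios of fragment over vehicle. Only proteins with ≥2 unique peptides were used. HEK293T lysate (495 µg per sample) was treated in triplicate with fragment at 200 µM or vehicle for 3 h and then with Biotin-Ahx-Ub-VS at 0.5 µM final for 1 h. Labelled DUBs were then NeutrAvidin-enriched, digested with LysC and trypsin, and run by diaPASEF LC-MS/MS.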

[2] = target: T2, OTUD7B (UniProt Q6GQQ9)
T2 sequence (whole entry): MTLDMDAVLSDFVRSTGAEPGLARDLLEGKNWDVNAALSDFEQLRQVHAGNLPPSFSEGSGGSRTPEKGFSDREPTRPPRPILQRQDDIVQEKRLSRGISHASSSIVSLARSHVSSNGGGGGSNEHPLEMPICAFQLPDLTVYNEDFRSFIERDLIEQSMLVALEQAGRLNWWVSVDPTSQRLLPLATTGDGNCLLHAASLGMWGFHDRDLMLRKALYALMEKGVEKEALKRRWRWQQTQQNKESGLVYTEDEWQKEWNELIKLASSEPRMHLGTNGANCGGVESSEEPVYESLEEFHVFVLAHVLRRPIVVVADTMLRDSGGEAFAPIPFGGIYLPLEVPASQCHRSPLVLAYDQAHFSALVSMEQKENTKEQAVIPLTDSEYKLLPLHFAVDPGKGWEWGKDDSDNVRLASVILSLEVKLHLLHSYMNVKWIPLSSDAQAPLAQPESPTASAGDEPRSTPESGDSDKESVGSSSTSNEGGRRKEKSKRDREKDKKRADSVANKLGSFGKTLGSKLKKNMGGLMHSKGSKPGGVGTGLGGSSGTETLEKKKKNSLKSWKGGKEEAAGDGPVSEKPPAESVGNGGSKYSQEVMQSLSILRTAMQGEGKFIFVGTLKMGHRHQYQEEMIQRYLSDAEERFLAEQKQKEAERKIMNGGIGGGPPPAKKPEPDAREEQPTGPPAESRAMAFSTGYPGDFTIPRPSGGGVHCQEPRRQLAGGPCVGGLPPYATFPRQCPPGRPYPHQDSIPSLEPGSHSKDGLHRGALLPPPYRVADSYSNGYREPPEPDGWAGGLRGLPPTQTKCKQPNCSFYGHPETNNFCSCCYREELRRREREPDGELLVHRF
Procedure, shortened: as §1

[3] = target: PRPF8 (UniProt Q6P2Q9)
Procedure, shortened: as §1

[4] = target: T3, PSMD7 (UniProt P51665)
T3 sequence (whole entry): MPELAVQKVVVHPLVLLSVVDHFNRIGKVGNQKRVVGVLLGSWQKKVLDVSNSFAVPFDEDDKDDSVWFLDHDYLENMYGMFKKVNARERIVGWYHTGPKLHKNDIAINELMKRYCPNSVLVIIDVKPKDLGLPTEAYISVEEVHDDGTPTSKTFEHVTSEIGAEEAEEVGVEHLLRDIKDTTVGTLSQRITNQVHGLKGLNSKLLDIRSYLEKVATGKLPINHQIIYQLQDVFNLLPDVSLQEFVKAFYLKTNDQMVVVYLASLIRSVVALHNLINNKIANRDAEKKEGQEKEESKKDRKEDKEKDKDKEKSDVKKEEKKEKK
Procedure, shortened: as §1

[5] = target: UCHL1 (UniProt P09936)
Chain of UCHL1 (P09936 whole entry, looked up): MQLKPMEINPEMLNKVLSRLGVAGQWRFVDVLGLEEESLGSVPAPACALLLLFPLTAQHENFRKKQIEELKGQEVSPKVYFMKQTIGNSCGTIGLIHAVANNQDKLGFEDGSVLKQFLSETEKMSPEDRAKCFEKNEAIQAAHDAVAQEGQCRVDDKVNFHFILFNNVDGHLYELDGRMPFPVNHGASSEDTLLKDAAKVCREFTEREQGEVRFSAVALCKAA
Procedure, shortened: as §1

[6] = target: T4, UCHL3 (UniProt P15374)
T4 sequence (whole entry): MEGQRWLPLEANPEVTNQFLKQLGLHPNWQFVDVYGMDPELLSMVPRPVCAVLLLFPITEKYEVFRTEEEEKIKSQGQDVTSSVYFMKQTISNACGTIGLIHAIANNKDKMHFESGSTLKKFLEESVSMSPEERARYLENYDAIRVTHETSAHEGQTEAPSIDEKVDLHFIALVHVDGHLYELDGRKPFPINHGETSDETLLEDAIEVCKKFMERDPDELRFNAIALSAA
Procedure, shortened: as §1

[7] = target: T5, UCHL5 (UniProt Q9Y5K5)
T5 sequence (whole entry): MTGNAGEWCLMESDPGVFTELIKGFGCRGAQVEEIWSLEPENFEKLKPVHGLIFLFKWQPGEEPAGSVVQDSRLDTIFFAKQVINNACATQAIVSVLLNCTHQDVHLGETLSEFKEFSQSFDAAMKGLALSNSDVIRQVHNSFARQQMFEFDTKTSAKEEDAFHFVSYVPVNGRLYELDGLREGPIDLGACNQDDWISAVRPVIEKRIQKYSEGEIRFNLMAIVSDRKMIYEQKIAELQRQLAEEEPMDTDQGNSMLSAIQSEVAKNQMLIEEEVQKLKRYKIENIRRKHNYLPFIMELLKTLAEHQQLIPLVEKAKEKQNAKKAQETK
Procedure, shortened: as §1

[8] = target: USP10 (UniProt Q14694)
Chain of USP10 (Q14694 whole entry): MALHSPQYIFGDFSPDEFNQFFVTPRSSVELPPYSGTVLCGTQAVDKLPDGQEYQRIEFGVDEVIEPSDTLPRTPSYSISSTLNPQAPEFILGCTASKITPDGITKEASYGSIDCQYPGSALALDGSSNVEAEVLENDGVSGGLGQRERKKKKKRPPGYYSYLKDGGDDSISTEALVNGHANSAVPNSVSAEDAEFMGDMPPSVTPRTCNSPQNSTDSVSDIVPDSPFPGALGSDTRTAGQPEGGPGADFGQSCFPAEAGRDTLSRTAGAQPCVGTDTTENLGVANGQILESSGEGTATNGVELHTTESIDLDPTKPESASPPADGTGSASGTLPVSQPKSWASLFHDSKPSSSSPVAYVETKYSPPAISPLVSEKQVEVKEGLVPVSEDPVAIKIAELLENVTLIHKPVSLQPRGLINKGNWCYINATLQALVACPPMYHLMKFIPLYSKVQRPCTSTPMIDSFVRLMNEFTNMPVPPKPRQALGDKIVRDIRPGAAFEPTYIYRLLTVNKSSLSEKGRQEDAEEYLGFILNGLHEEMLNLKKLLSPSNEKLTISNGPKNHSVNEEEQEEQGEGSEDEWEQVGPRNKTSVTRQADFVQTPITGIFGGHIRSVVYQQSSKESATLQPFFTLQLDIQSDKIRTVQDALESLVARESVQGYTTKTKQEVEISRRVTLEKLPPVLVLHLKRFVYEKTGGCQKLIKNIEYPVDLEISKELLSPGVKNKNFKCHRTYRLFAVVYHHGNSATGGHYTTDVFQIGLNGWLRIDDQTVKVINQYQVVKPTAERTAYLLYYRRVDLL
Procedure, shortened: as §1

[9] = target: T6, USP15 (UniProt Q9Y4E8)
T6 sequence (whole entry): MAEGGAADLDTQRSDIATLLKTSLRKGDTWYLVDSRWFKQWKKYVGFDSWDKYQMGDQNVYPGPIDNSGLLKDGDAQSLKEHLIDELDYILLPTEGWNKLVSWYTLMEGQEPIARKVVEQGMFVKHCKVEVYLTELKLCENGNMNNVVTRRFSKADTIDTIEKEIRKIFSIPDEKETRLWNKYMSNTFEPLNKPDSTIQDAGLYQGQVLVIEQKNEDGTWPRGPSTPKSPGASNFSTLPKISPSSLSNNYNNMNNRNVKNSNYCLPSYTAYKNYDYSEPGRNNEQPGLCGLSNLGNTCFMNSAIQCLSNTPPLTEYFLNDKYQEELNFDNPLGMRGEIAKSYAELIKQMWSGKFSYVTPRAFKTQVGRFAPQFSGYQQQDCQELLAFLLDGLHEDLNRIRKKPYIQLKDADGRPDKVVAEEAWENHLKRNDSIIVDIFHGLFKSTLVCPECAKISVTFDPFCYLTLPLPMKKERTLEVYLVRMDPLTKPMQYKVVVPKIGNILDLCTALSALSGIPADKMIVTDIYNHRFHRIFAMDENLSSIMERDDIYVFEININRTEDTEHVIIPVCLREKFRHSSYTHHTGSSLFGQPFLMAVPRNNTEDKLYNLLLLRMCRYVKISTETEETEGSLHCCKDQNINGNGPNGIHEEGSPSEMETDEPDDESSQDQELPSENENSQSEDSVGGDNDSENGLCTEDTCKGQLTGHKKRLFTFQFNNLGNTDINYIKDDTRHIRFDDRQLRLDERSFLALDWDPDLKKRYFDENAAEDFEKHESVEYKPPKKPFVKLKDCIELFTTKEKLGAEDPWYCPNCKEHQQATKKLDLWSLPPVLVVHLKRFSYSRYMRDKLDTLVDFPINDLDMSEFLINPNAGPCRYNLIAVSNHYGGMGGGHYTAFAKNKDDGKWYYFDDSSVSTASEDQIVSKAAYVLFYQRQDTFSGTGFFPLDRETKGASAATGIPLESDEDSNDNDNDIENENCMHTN
Procedure, shortened: as §1

## CC(NC(=O)CCl)c1noc(Cc2ccccc2)n1 (centres undefined)
[1]
  log2 ratio of Biotin-Ahx-Ub-VS probe labelling: -0.409
[2]
  log2 ratio of Biotin-Ahx-Ub-VS probe labelling: -0.724
[3]
  log2 ratio of Biotin-Ahx-Ub-VS probe labelling: 0.0633
[4]
  log2 ratio of Biotin-Ahx-Ub-VS probe labelling: -0.49
[5]
  log2 ratio of Biotin-Ahx-Ub-VS probe labelling: -1.97 (active)
[6]
  log2 ratio of Biotin-Ahx-Ub-VS probe labelling: -0.00714
[7]
  log2 ratio of Biotin-Ahx-Ub-VS probe labelling: -0.344
[8]
  log2 ratio of Biotin-Ahx-Ub-VS probe labelling: 0.046
[9]
  log2 ratio of Biotin-Ahx-Ub-VS probe labelling: -0.331
